SMILES strings stand for the structures. Hit rate of the full screen: of about 360,000 compounds, about 1,800 (0.5%) were called active. The entries come from a sample that favours actives as a whole. Values without a mark were called inactive.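 How the source made its calls: active means interference check ratio from 0.5 to 1.5 plus GFP to RFP signal ratio inhibition reaching or exceeding a fixed threshold (cut at about 30% in these data, passing the limit was not always enough); inactive means the rest.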

The nature of this test: suppressors of acrylamide-induced Pgst-4::GFP reporter in worms, primary screen, SKN-1 inhibitor project, whole organism, uHTS, GFP/RFP fluorescence ratio, strain VP596 (AID 624304). The settings on record: C. elegans VP596 Pgst-4::GFP/RFP ratio, 24 h, at 21.8 µM, stronger effect = higher value.
Take `C=CCSc1nsc(NC(=O)Nc2cccc(C(C)=O)c2)n1`: the inhibition (as a rule, the change of the read-out against control, counted positive when it falls) was 2.8%. Turning to `O=C(NCc1ccco1)C1(c2ccc(Cl)cc2)CCCC1`, the inhibition is -1.05%. With `OCC[C@H]1C[C@H](O)[C@@H](O)[C@]2(CCCCO2)O1`, the inhibition is -7.25%.

Turning to `CC(NC(=O)c1ccco1)C(=O)Nc1nc(-c2ccccn2)cs1` (configuration not stated), the inhibition is -5.6%. For `COCCn1cnc2c1c(=O)n(CC(=O)NN)c(=O)n2Cc1ccccc1`, the inhibition is 5.34%. With `COc1ccc(N2CCN(C(=O)C3CCN(S(=O)(=O)c4ccc(C)cc4)CC3)CC2)cc1`, the inhibition was 5.77%. Consider `CC(Oc1ccc(Cl)cc1)C(=O)OCC(=O)Nc1ncc(Cl)cc1Cl` (configuration not stated), for which the inhibition is 6.67%. Turning to `C[C@H](OC(=O)n1ccnc1)[C@@H]1O[C@@]2(C)CCC[C@@H]1O2`, the inhibition was 13.4%. Take `COc1cc2ccccc2cc1C(=O)Nc1ccncc1`: the inhibition was 36.2% (active).

As for `Brc1ccc(-c2noc(-c3ccccc3)n2)o1`, the inhibition is 53.9% (active). Consider `Nc1nc(NCCCN2CCOCC2)nc(Nc2ccccc2)c1[N+](=O)[O-]`, for which the inhibition was 5.52%.

With `COCCN1C(=O)N(c2ccc(Cl)cc2)C(=O)C1CC(=O)Nc1cc(OC)cc(OC)c1` (configuration not stated), the inhibition was 17%. Consider `Cc1ccc(N/C(N)=N/c2nc(C(F)(F)F)cc(C(F)(F)F)n2)cc1`, for which the inhibition was 2.4%. In the case of `CCn1nccc1C(=O)Nc1ccc(S(=O)(=O)NC23CC4CC(CC(C4)C2)C3)cc1`, the inhibition is 5.56%. The same measure for `COc1ccc(-c2c(C(C)=O)c(C)nc3sc4c(=O)n(-c5ccc(C)cc5)nnc4c23)cc1`: 12.1%. Take `Cn1c(=O)c2c(ncn2CC(COCc2ccccc2Cl)OCc2ccccc2Cl)n(C)c1=O` (configuration not stated): the inhibition is -6.9%. On to `COc1ccc(CCC(=O)OCC(=O)Nc2ccc(C)c(S(=O)(=O)N(C)C)c2)cc1`, for which the inhibition is -9.73%. Turning to `COc1ccc2oc(N)nc2c1`, the inhibition is 3.43%. The same measure for `O=C(O)CCCN1C(=O)c2ccccc2Sc2ncccc21`: 45.5% (active); for `CC1CCN(C(=O)Cn2nnnc2CN2CCOCC2)CC1`: -17.8%. For `CCN(CC)S(=O)(=O)c1ccc(N(C)Cc2cccc(OC)c2OC)nc1`, the inhibition is 13.3%. For `COc1cccc(NC(=S)C(C#N)=C2N(C)c3ccccc3N2C)c1`, the inhibition was -3.75%.

For the compound `COC(=O)CCCC1=CC2=CC(=O)C(C)(OC(=O)c3cccs3)C(=O)C2=CN1CC(C)C` (configuration not stated), the inhibition is 41% (active). For `CCn1c(SCc2cc(=O)n3ccsc3n2)nc2ccccc21`, the inhibition is 13.5%. Turning to `CC1(C(=O)NS(=O)(=O)c2cccc(F)c2)CCN1C(=O)Cc1ccc(Cl)cc1Cl` (configuration not stated), the inhibition was 15.6%.

With `CCc1ccc2oc(-c3ccc(N)cc3)nc2c1`, the inhibition was 39.8% (active). The same measure for `CCn1cnc2scc(-c3ccc(C)c(C)c3)c2c1=O`: 9.07%; for `CCOC(=O)c1cccc(NC(=O)C2CCN(c3ncnc4c3nc3n4CCCCC3)CC2)c1`: -10.7%. For `COc1ccccc1N1CCN(CC(=O)Nc2ccnn2C2CCCC2)CC1` the value was -9.67%. As for `CC(=O)NC1CC2CCCC(C1)N2CC(=O)Nc1ccccc1` (configuration not stated), the inhibition is -18.6%. As to `S=c1[nH]ccn1-c1ccc(Cl)cc1`, the inhibition is 1.55%. For `Cn1c(SCC(=O)OC2CCCCC2)nnc1-c1ccc(S(=O)(=O)N2CCCC2)cc1`, the inhibition is -4.66%. Turning to `CCN(CC)P(=O)(/C(Cl)=C\Nc1c(C)n(C)n(-c2ccccc2)c1=O)N(CC)CC`, the inhibition is 38.6% (active).

In the case of `Cc1ccc(Sc2cc(N3CCOCC3)nc(-c3ccccc3)n2)cc1`, the inhibition was 7.71%. With `FC(F)(F)c1ccc(-c2cccc3c2C2CC3CCN2Cc2ccccc2)cc1` (configuration not stated), the inhibition was 7.81%. For `Cc1nccn1-c1ccc(NC(=O)[C@H]2O[C@@H](n3ccc(=O)[nH]c3=O)[C@H](O)[C@@H]2O)cc1`, the inhibition was 1.64%. As to `CCN(CC)C(=O)CSc1nc2ccccc2o1`, the inhibition was 0.512%. For `CCOc1ccc(N2C(=O)/C(=C/c3ccc(C)o3)N(C)C2=S)cc1`, the inhibition is -1.02%. The same measure for `C=C(C)Cn1c(N2CCN(CC)CC2)nc2c1c(=O)[nH]c(=O)n2C`: 16.3%; for `COc1ccc(C(O)c2nc(-c3ccc(OC)nc3)cs2)cc1` (configuration not stated): -3.44%; for `Cc1ccnc(SCCn2c(Br)nc3c2c(=O)[nH]c(=O)n3C)n1`: -9.02%. As for `CC1(C)N=C(N)NC(Nc2ccc(Cl)cc2)=N1`, the inhibition was 9.6%. For `C=CCC[C@H](Cc1ccc(F)cc1)C(=O)OC[C@@H](Cc1c[nH]c2ccccc12)NC(=O)[C@H](CC=C)CC(=O)N[C@H](CO)Cc1ccccc1` the value was 1.71%. In the case of `O=C(NC1CCCC1)c1cc(-c2ccccc2)on1`, the inhibition is 37.3% (active). In the case of `COCCn1cnnc1SCC(=O)Nc1cccc(S(=O)(=O)N2CCCCC2)c1`, the inhibition is 47% (active). On to `Cc1cccc(NC(=O)NC2(C)CCS(=O)(=O)C2)c1` (configuration not stated), for which the inhibition is -6.44%. In the case of `Cc1ccc2c(=O)oc(N(C)C)nc2c1`, the inhibition is 8.34%. For `Fc1ccccc1OCCSc1nc2ccccc2o1`, the inhibition is 36.2% (active). Turning to `Cc1ccc(-c2nc(CS(=O)CC(=O)NC3CCCC3)c(C)o2)cc1` (configuration not stated), the inhibition was 5.39%. Take `O=C(OCC(=O)N1CCCC1=O)c1cc(S(=O)(=O)N2CCOCC2)ccc1Cl`: the inhibition is 6.4%.

For the compound `Cc1ccc(-c2nc(-c3ccncc3)no2)c(C)c1`, the inhibition is 37% (active). On to `N/C(Cc1ccc([N+](=O)[O-])cc1)=N\OC(=O)COc1ccc2ccccc2c1`, for which the inhibition was -1.15%. Consider `CC(=O)c1ccc(N2CCN(C(=O)CCNC(=O)Cn3ccc4ccccc4c3=O)CC2)cc1`, for which the inhibition was -6.32%. `Cc1ccc(NC(=O)Cc2nc(COC(=O)C(C)NS(=O)(=O)c3ccc(C)cc3)cs2)cc1` (configuration not stated): the inhibition was -10%. Turning to `Cc1oc(-c2cccc(Cl)c2)[n+]([O-])c1C`, the inhibition was 20.3%.

On to `CCCN(CCC)c1ccc(C(O)c2nnc(-c3ccccc3)o2)cc1` (configuration not stated), for which the inhibition was 5.96%. The same measure for `CCOc1ccccc1NC(=O)c1cc(S(=O)(=O)N2CCC3(CC2)OCCO3)ccc1F`: 3.17%.

For the compound `C[C@H]1CN([C@@H](C)CO)C(=O)CCCn2cc(nn2)CO[C@@H]1CN(C)C(=O)Nc1ccccc1`, the inhibition is 1.2%. As for `Cc1onc(-c2ccccc2Cl)c1C(=O)N(Cc1ccc(N(C)C)cc1)C(C)C`, the inhibition is -21.5%. On to `CCOC(=O)c1cc(C)nc(S(C)(=O)=O)c1C#N`, for which the inhibition is 13.5%. With `Cc1ccc(F)cc1NC(=O)Cc1nn(C)c(=O)c2ccccc12`, the inhibition was 35.7% (active). For `Cc1ccc(-c2ccc(CN3C(C(C)C)C(=O)N(Cc4cn(CCC5OCCO5)nn4)CCS3(=O)=O)cc2)cc1` (configuration not stated), the inhibition is 12.6%. For `CC(C)CN1CC(C)C(=O)N(c2ccccc2)C1=S` (configuration not stated) the value was 6.3%. `Cc1nonc1C1CCCN1Cc1nc(-c2ccc(F)cc2F)oc1C` (configuration not stated): the inhibition is 10%. As for `O=C(CSc1c2c(nc3ccc(Cl)cc13)CCCC2)NCc1ccco1`, the inhibition was 82.7% (active). The same measure for `Cc1cc2c(=O)n(CC(=O)NCC(=O)Nc3ccc(C(C)C)cc3)cnc2s1`: -0.0427%; for `O=C(NC(c1ccc(-c2ccccc2)cc1)c1cnccn1)C1CCN(CCOc2ccc(Cl)cc2Cl)CC1` (configuration not stated): 39.3% (active).
